Screening results as filed in PubChem BioAssay.
The list is not random: actives were taken first. Their share in the collection is about 2.2%.
FUS yeast rescue = FUS proteinopathy suppression in yeast | S. cerevisiae FUS-expressing, growth rescue, OD600, 24 h | Potency, µM (highest dose often 76.6 µM), most hits filed as activators | hit rate 0.24% among 390,000;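 note: plate controls were DMSO vehicle for no effect and reference control for full effect; nearly all actives have a fitted effect of over 55% in size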
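Restored growth of FUS-toxic S. cerevisiae, read as 600 nm absorbance after 24 h at 30C in galactose medium (starting OD 0.005). Controls CP55940 and DMSO.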
ERG-DNA inh = blocks human ERG Ets domain binding to DNA. P11308. Potency, µM (highest dose often 76.9 µM), for the others: at the top dose FP activity, negative = inhibition, hits mostly inhibitors. fluorescence polarization, His-ERG Ets domain / labelled DNA. hit rate 0.028% among 370,000; active = well fitted inhibition curve with a large enough effect in the polarisation, with a control signal flat; inconclusive = small, poorly fitted or top-dose-only effect, or effect the other way, or a change in a side signal; inactive = no such curve, though single readings can be large or run the other way; the % refers to the polarisation;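 note: polarization taken with two DNA probes labelled with fluorescein and Texas red; % of control where 0% means no effect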
Target sequence (P11308 whole entry, looked up, the tested form may be a part): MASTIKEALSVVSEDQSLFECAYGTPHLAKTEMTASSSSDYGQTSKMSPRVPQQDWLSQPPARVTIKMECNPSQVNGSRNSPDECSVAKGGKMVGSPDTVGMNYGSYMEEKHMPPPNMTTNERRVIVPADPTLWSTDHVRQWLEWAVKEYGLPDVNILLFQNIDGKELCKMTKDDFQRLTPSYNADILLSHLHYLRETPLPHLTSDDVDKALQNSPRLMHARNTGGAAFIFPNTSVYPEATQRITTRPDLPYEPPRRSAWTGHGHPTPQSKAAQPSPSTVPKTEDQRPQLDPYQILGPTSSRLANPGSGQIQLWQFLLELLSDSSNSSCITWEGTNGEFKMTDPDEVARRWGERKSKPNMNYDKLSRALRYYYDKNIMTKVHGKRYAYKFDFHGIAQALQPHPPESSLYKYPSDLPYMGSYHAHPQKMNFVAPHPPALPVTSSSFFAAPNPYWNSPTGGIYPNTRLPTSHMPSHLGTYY
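His-tagged ERG Ets domain (1 uM in the protein solution; 300mM KCl, 50mM Tris-HCl, 1mM EDTA, 1mM DTT, pH 7.5) received compound, then a probe mix of 5 nM fluorescein-DNA and 100nM Texas-615-DNA. Fluorescence polarization was read for both dyes.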
Mito fusion act = blocks mitochondrial division or promotes mitochondrial fusion; S. cerevisiae fusion-defective mutant growth rescue, CellTiterGlo 48 h; Potency, µM (doses to about 46.1 µM), inactives show top-dose growth rescue (activation), most hits filed as activators; hit rate 0.23% among 320,000; AID 485298; note: % of control where 0% means no effect; nearly all actives have a fitted effect of over 45% in size
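Luminescent cell viability in 1536-well qHTS format served as the measure of rescued growth in ts fusion-mutant S. cerevisiae cultured on non-fermentable YPEG for 48 hours at 37C.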
TDP-43 yeast inh = inhibitors of TDP-43 toxicity in yeast; TDP-43 expressing yeast growth rescue, BacTiter-Glo, 24 h; Potency, µM (series often up to 46.1 µM), inactives show at the top dose growth rescue (activation), actives largely listed as activators; hit rate 1.8% among 410,000; AID 652104; note: % of control where 0% means no effect; nearly all actives have a fitted effect of over 50% in size
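Galactose-induced TDP-43 yeast, OD600=0.02, compound pinned; 24 hr, 30 deg C; BacTiter-Glo luminescence for growth. Inhibitors of TDP-43 toxicity read as activators.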
Abeta yeast res = A-beta toxicity reversal in yeast; yeast expressing A-beta42, growth rescue, OD600, 48 h; response scale: 0% DMSO, 100% iron-clioquinol control; Potency, µM (top dose mostly 46.1 µM), most hits filed as activators; hit rate 0.063% among 410,000; note: nearly all actives have a fitted effect of over 55% in size
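Yeast A-beta toxicity model in growth medium with pinned compounds, 48 h at 30 C; growth read as absorbance at 600 nm. Normalized to FeCl3/clioquinol equimolar mix (positive) and DMSO (negative).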
aSyn yeast inh = inhibitors of alpha-synuclein toxicity in yeast; AID 652106; Potency, µM (doses to about 46.1 µM), for the others: at the top dose growth rescue (activation), hits mostly activators; hit rate 0.14% among 370,000; Yeast expressing alpha-synuclein, growth rescue, BacTiter-Glo, 24 h; note: % of control where 0% means no effect; nearly all actives have a fitted effect of over 65% in size
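Rescue of yeast growth: cells expressing toxic alpha-synuclein, induced in galactose at OD600 0.02, incubated with compound 24 h at 30 C. ATP luminescence quantified growth; inhibitors of toxicity appear as activators.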
* marks the source's active call; other numbers are inactive results; i = inactive; ? = inconclusive; . = no result shown; [ ] = remark or other dose. Unless noted, calls come from the whole dose curve; as a rule, active = well fitted curve in the direction sought with a large enough effect; inconclusive = small, poorly fitted or top-dose-only effect, or another doubt; inactive = no such curve, though single readings can be large; an effect the other way counts as inactive or inconclusive. Potency is the fitted concentration of half-maximal effect.

SMILES	FUS yeast rescue	ERG-DNA inh	Mito fusion act	TDP-43 yeast inh	Abeta yeast res	aSyn yeast inh
CN1C(=O)c2cc(NS(=O)(=O)c3cccc(F)c3)ccc2OC[C@@H]2O[C@H](CC(=O)O)CC[C@H]21	i	.	.	.	.	.
N#CCSc1nnc(COc2cccc3ccccc23)n1-c1ccccc1	i	-10%	-3%	20µM*	i	0%
CCOc1ccccc1NS(=O)(=O)c1ccc2c(c1)CC(C)N2C(=O)C1CCC1 (centres undefined)	?	-10%	.	24%	i	.
O=C(Nc1ccsc1C(=O)O)c1ccccc1	i	16%	1%	-18%	i	-12%
COc1ccccc1N1CCN(C(=O)c2cc3c(=O)n4ccccc4nc3s2)CC1	i	-10%	-6%	20µM*	i	8%
CCCC(=O)Nc1sc(Cc2ccccc2)c(C)c1C(N)=O	i	-10%	?	18µM*	i	-20%
CC(C)CNC(=O)OCc1cn(Cc2ccc(Cl)cc2)nn1	i	.	.	.	.	.
Cc1nc(Cl)cc(CS(=O)(=O)c2ccc(Cl)cc2)n1	i	2%	-6%	2%	i	-9%
O=C(NC(=S)Nc1ccc(N2CCOCC2)c(Cl)c1)c1cncc(Br)c1	i	6%	-3%	20µM*	i	-8%
COc1ccccc1C(=O)OCn1nnc2ccccc2c1=O	i	-3%	9%	22%	i	2%
COc1cccc(NC(=O)COc2cc(O)c3c(c2)OC(C)(C)CC3=O)c1	i	-6%	8%	18µM*	i	1%
CC(C)[C@H]1/C(=C/C2CC2)N2C(=O)C[C@H](c3cccc(C(F)(F)F)c3)N=C2N1Cc1ccc2c(c1)OCO2	i	.	.	.	.	.
O=C1Cc2ccccc2C(=O)N1CCc1ccccc1	i	-3%	-1%	13µM*	i	2%
CCOc1ccccc1N(CC)C(=O)c1cc2c(=O)n(CC)c3ccccc3c2s1	32µM*	-4%	.	12%	i	.
Cn1nc(/C=C/c2ccccc2)ccc1=O	i	3%	2%	-3%	i	-11%
Cc1ccc(S(=O)(=O)NCCCc2ccc3c(c2)[C@]2(CCC[C@@H](OCc4ccccc4)[C@@H]2NC(=O)CCc2ccccc2)C(=O)N3Cc2ccccc2)cc1	i	.	.	.	.	.
Cc1cc(C)cc(OCc2cc(=O)n3c(-c4ccccc4)csc3n2)c1	i	-5%	.	19%	i	.
COc1ccc(OC(F)(F)F)cc1CC1(C)C(=O)Nc2ccc(-c3ccsc3)cc21 (centres undefined)	i	.	.	14µM*	i	-37%
Cc1ccc(OCCSc2nc3ccccc3n2CC(=O)N2CCOCC2)cc1C	i	0%	.	23%	i	.
COc1ccc(CNc2cc(-c3ccc(OC)cc3)nc3nncn23)cc1	i	3%	.	14µM*	i	.
CC(C)(C)SCCNC(=O)COc1ccc(Cl)cc1	i	.	-4%	1%	i	23%
COc1ccc(NC(=O)CCn2c(=O)c3cccn3c3ccccc32)c(OC)c1	i	-1%	-1%	22µM*	i	8%
Cc1ccc(/C=C/C(=O)N2CC(C)CC(C)C2)o1 (centres undefined)	i	2%	-2%	25µM*	i	8%
CCCCc1cc(=O)oc2cc(C)c(CN3CCCC3)c(O)c12	?	4%	-1%	-16%	i	7%
O=C(CCCC(=O)OCC(Cl)=C(Cl)Cl)Nc1ccc(F)cc1	i	-1%	5%	16µM*	i	10%
SMILES	FUS yeast rescue	ERG-DNA inh	Mito fusion act	TDP-43 yeast inh	Abeta yeast res	aSyn yeast inh
COC(=O)/C(=C1/Oc2cc(C)oc(=O)c2S1)C(F)(F)F	.	1%	13%	8.9µM*	i	1%
CC(C)(C)NC(=O)C(c1ccccc1F)n1c(=O)c(-c2cc3ccccc3[nH]2)nc2ccccc21 (centres undefined)	?	.	.	?	i	7.1µM*
COc1ccc(-c2oc3c(c2C#CCCCCO)C(OCCO)CC3)cc1 (centres undefined)	i	.	.	20%	i	-5%
Cn1c(SC2CCCC2)nnc1-c1ccco1	i	.	.	.	.	.
O=C(NCc1ccc2c(c1)OCO2)C12CN(Cc3ccccc3)CC1C(c1cccc([N+](=O)[O-])c1)=NO2 (centres undefined)	28µM*	5%	-8%	-13%	i	-4%
C=CCn1cnc2c(nnn2-c2cc(C)cc(C)c2)c1=O	i	-6%	-1%	11µM*	i	2%
COC1(C(F)(F)F)NC(=O)N(c2ccc(F)cc2)C1=O (centres undefined)	i	6%	.	0%	i	.
COc1ccccc1-c1nc(C(=O)NCC2CCCO2)cc2c1[nH]c1ccccc12 (centres undefined)	?	-2%	15%	20µM*	i	-12%
O=[N+]([O-])c1ccc(-c2ccc(/C=N/O)o2)cc1	i	7%	14%	?	i	7%
COc1ccc(-c2cn3c(n2)sc2cc(C(=O)NCC(C)c4ccccc4)ccc23)cc1 (centres undefined)	i	0%	.	?	i	.
COCCN1Cc2cccc(C(=O)Nc3cc(C)cc(C)c3)c2C1=O	i	1%	8%	14%	i	-4%
CC(NS(=O)(=O)c1ccc(Cl)cc1)C(=O)OCC(=O)c1ccc[nH]1 (centres undefined)	i	6%	3%	23%	i	10%
O=C(Nc1ccsc1C(=O)NC1CC1)c1ccccc1	i	-9%	14%	13µM*	i	-11%
O=C(NCc1ccc(F)cc1)c1cc(C2CCCN(C(=O)CCCc3ccccc3)C2)on1 (centres undefined)	?	.	.	18µM*	i	12%
Cc1ccccc1NC(=O)c1c(C)oc2ccc(O)c(CN3CCN(C)CC3)c12	i	-3%	.	7%	i	.
COc1ccccc1-c1nn(CCC(=O)Nc2ccc(C)cc2)c2nc(C)cc(C)c12	i	-2%	.	35µM*	i	?
COc1ccccc1NC(=O)CSc1nc2c(oc3ccccc32)c(=O)n1Cc1ccco1	i	0%	.	21%	i	.
COC(=O)C[C@H]1C=C[C@H](NC(=O)Nc2ccccc2)[C@@H](CO)O1	i	.	.	16%	i	8%
COc1ccc(/C=N\NC(=S)SCN2C(=O)C3CCC(C)(C2=O)C3(C)C)cc1 (centres undefined)	i	3%	.	?	i	?
